# Compounds with a hit are over-represented: about 0.91% of the library has one in this group of screens.
# RECQ1 inh-1 = qHTS Assay for Inhibitors of RecQ-Like Dna Helicase 1 (RECQ1); ATP-dependent DNA helicase Q1 (Homo sapiens), P46063; RECQ1 DNA unwinding, red fluorescence kinetic read; Potency, µM (doses to about 57.3 µM), without a hit: at the top dose activity, negative = inhibition, usual class: inhibitors; 0.54% of 240,000 active; AID 2549, 2010;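 further: plate controls were vehicle for no effect and no enzyme for full effect; nearly all actives have a fitted effect of over 30% in size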
#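 RECQ1T1 50 nM; forked duplex (20 bp + 30-nt ss tails) 200 nM, ATP 2 mM final; pH 8.0, 2 mM MgCl2, 2.5 ug/ml poly(dI-dC); 15 min compound preincubation; discontinuous kinetic read over 2 h at RT.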
# TRb-SRC2 inh = qHTS for Inhibitors of the Interaction of Thyroid Hormone Receptor and Steroid Receptor Coregulator 2 | Thyroid hormone receptor beta (Homo sapiens), P10828 | TRbeta-SRC2 peptide binding, fluorescence polarization; receptor liganded with 1 µM T3 | Potency, µM (series often up to 106 µM), for the others: at the top dose activity change, negative = inhibition, usual class: inhibitors | 0.065% of 280,000 active | AID 1469, 2008;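 further: plate controls were bound peptide for no effect and peptide without receptor for full effect; nearly all actives have a fitted effect of over 50% in size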
# Target sequence (P10828 whole entry, looked up): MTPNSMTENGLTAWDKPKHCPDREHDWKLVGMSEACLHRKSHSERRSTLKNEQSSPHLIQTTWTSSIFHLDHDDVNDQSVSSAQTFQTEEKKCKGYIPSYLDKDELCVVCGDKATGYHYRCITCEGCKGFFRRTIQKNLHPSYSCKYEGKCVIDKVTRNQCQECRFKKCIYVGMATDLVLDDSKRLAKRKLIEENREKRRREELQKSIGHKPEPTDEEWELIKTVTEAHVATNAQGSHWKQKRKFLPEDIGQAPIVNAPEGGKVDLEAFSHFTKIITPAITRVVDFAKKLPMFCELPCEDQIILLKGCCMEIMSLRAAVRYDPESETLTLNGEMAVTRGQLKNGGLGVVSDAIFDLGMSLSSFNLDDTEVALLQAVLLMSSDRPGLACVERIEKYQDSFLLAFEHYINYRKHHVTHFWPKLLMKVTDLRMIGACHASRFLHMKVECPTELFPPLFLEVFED
#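 Polarization signal, normalized between peptide-alone and full complex controls, measured compound effects on T3-liganded human TRb LBD (0.6 uM) binding 20 nM Texas Red SRC2 peptide after 5 hr.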
# WRN inhibitor = qHTS for Inhibitors of WRN Helicase; WRN helicase unwinding, fluorescent forked duplex, kinetic; Potency, µM (doses to about 114 µM), without a hit: top-dose activity change, negative = inhibition, actives largely listed as inhibitors; 0.46% of 360,000 active; AID 651768, 2012; further: nearly all actives have a fitted effect of over 55% in size
#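 Kinetic red-fluorescence monitoring (525/598 nm) tracks WRN helicase activity after 100 nM fluorophore-quencher forked duplex and 2 mM ATP are added to 20 nM enzyme pretreated 15 min at room temperature with compound.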
# BLM helicase inh = qHTS Assay for Inhibitors of Bloom's syndrome helicase (BLM); AID 2528, 2010; RecQ-like DNA helicase BLM (Homo sapiens), P54132; Potency, µM (series often up to 56.1 µM), inactives show at the top dose activity change, negative = inhibition, most hits filed as inhibitors; recombinant BLM DNA unwinding, fluorescence dequenching; 0.2% of 350,000 active;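 further: plate controls were vehicle for no effect and no enzyme for full effect; nearly all actives have a fitted effect of over 35% in size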
# APEX1 inh = qHTS Assay for Inhibitors of the Human Apurinic/apyrimidinic Endonuclease 1 (APE1); DNA repair nuclease/redox regulator APEX1 (Homo sapiens), P27695; recombinant APE1, TAMRA/BHQ-2 abasic DNA cleavage fluorescence; Potency, µM (highest dose often 65.8 µM), inactives show at the highest dose activity change, negative = inhibition, usual class: inhibitors; 0.35% of 350,000 active;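 further: plate controls were vehicle for no effect and reference inhibitor for full effect; nearly all actives have a fitted effect of over 55% in size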
# Target sequence (P27695 whole entry, looked up): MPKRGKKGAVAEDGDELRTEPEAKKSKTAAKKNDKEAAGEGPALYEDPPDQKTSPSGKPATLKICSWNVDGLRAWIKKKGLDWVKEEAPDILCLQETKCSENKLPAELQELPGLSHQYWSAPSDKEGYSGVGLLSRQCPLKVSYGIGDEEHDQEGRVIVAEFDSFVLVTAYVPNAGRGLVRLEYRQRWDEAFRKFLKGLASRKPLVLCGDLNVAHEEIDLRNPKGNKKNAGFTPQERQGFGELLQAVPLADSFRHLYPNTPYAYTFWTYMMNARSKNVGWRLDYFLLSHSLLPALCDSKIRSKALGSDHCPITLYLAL
#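 APE1 at 0.75 nM final was preincubated with compound 15 min at room temperature, then 50 nM double-stranded THF abasic-site substrate (5'-TAMRA/3'-BHQ-2) was added. Fluorescence (ex 525/em 598 nm) was read kinetically; third-minus-first read gave activity.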
# TR SRC2 fluor cs = Total Fluorescence Counterscreen for Inhibitors of the Interaction of Thyroid Hormone Receptor and Steroid Receptor Coregulator 2; TRb/SRC2 Texas Red total fluorescence interference; Potency, µM (titrated, usually from 106 µM), inactives show at the top dose fluorescence change, negative = quenching; 0.29% of 280,000 active; active means well fitted curve in either direction with a large enough effect; inconclusive means small, poorly fitted or top-dose-only effect
#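 Human TRb ligand-binding domain at 0.6 uM with 20 nM Texas Red SRC2 peptide in Tris buffer containing 1 uM T3 and 5% DMSO, incubated with compound 5 h at ambient temperature. Total fluorescence (555/632 nm) calculated as parallel + 2 × perpendicular.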
# RECQ1 inh conf = Confirmation qHTS Assay for Inhibitors of RecQ-Like Dna Helicase 1 (RECQ1). shares compounds with RECQ1 inh-1. RECQ1 helicase DNA unwinding, fluorescence. Potency, µM (highest dose often 229 µM), for inactives: at the top dose activity change, negative = inhibition, usual class: inhibitors. 28% of 610 active. AID 2708, 2010; further: nearly all actives have a fitted effect of over 45% in size
# RECQ1 ADP FP = Counterscreen for RECQ1 Inhibitors: ADP Fluorescence Polarization Displacement Assay | shares compounds with RECQ1 inh-1 | ADP fluorescence polarization displacement counterscreen | Potency, µM (series often up to 228 µM), inactives show at the highest dose activity change, negative = inhibition, most hits filed as inhibitors | 27% of 530 active; further: nearly all actives have a fitted effect of over 45% in size
# RECQ1 inh-2 = Confirmation qHTS Assay for Inhibitors of RecQ-Like Dna Helicase 1 (RECQ1) - Round 2 Cherry Picks. shares compounds with RECQ1 inh-1. recombinant RECQ1 DNA unwinding, red fluorescence. Potency, µM (highest dose often 119 µM), without a hit: at the top dose activity, negative = inhibition, usual class: inhibitors. 15% of 1,100 active. AID 504841, 2011; further: nearly all actives have a fitted effect of over 50% in size
# The depositor's hits bear a star; i = inactive; ? = inconclusive; · = not tested or not shown; [ ] = remark or other dose. Unless noted, the call rests on the fitted dose curve; in most records, active means well fitted curve in the direction sought with a large enough effect; inconclusive means small, poorly fitted or top-dose-only effect, or another doubt; inactive means no such curve, though single readings can be large; an effect the other way counts as inactive or inconclusive. Unless noted, on the % scale 0 is the no-effect control and ±100 the full control effect; potency means the concentration at half of the fitted maximal effect.
SMILES,RECQ1 inh-1,TRb-SRC2 inh,WRN inhibitor,BLM helicase inh,APEX1 inh,TR SRC2 fluor cs,RECQ1 inh-2,others
CCN(Cc1ccccc1)c1ccc(/C=N/NC(=O)c2cccc(S(=O)(=O)N3CCOCC3)c2)cc1,i,-4%,4%,-1%,-3%,-1%,·,
COc1ccc(C(CC(=O)N2CCCC2)c2c(OC)cc(OC)c3c(-c4ccccc4)cc(=O)oc23)cc1 (stereo unspecified),13µM*,-7%,-11%[11.6 µM],?,10µM*,-2%,20µM*,
Cc1cc(NS(=O)(=O)c2ccc(NC(=O)COc3ccc(Cl)cc3)cc2)nc(C)n1,·,2%,·,-2%,·,-1%,·,
Cc1cc(C(=O)Nn2c(C3CCCCC3)nc3ccccc3c2=O)ccc1[N+](=O)[O-],25µM*,10%,0%,-7%,-6%,0%,-11%,
CC(=O)Oc1ccc2ccccc2c1C(NC(=O)Cc1ccccc1)c1ccc(Cl)cc1 (stereo unspecified),?,-1%,-10%,-12%,9%,-3%,-13%,
COc1cc(F)ccc1-c1csc(C(C)(NC(C)=O)c2ccccc2)n1 (stereo unspecified),·,·,0%,·,·,·,·,
O=C(Cc1cnn(-c2ccccc2)c1)c1ccc(O)c(O)c1O,3.2µM*,-3%,11µM*,-10%,?,0%,·,RECQ1 inh conf=-2%[114 µM];RECQ1 ADP FP=30%[91.9 µM]
CCCCc1nc2ccccc2c(=O)n1NC(=O)c1c(O)c2c(n(CC(C)C)c1=O)CCCC2,i,-2%,2%,-10%,-3%,1%,·,RECQ1 inh conf=?;RECQ1 ADP FP=38%
O=C(Nn1c(Cc2ccccc2)nc2ccccc2c1=O)c1c(O)c2cccc3c2n(c1=O)CCC3,i,2%[53 µM],-4%,-3%,1%,0%[53 µM],·,RECQ1 inh conf=?;RECQ1 ADP FP=?
Cc1ccc([N+](=O)[O-])cc1S(=O)(=O)Nc1ccc(C(=O)NCc2ccccn2)cc1,·,·,-25%,·,-22%,·,·,
CC1(C)CC2CC(C)(CN2S(=O)(=O)c2ccc(C(=O)Nc3cc(S(=O)(=O)N4CCOCC4)ccc3Cl)cc2)C1 (stereo unspecified),-9%,-4%,0%,-7%,?,-6%,·,RECQ1 inh conf=0%;RECQ1 ADP FP=8%
CN(C)c1ccc(/C=C/C=C2/SC(=S)N(c3ccccc3)C2=O)cc1,1.4µM*,?,?,-9%,-12%,3.2µM*[fluorescent],·,RECQ1 inh conf=3.5µM*;RECQ1 ADP FP=?
CCNC(=O)c1c(NC(=O)Cc2coc3cc(C)cc(C)c23)sc2c1CCCC2,·,3%,·,-1%,·,7%,·,
Oc1cc2c(cc1O)[C@@H]1c3ccc(O)c(O)c3OC[C@]1(O)C2,13µM*,3%,·,-18%,3.2µM*,-2%,?,
COc1ccc(CN2C(=O)c3ccccc3C2C(=O)NC2CCCC(C)C2C)c(OC)c1 (stereo unspecified),3.2µM*,-2%,4%,-9%,1%,-1%,-10%,RECQ1 inh conf=-6%[114 µM];RECQ1 ADP FP=19%[91.9 µM]
COc1cc2[nH]c3c(N4CCN(c5ccccn5)CC4)ncnc3c2cc1OC,?,3%,?,-21%,?,-11%,?,
CC(C)(C)n1ncc2c(=O)n(Cc3cccc(OC(F)F)c3)cnc21,·,·,·,·,-8%,·,·,
CC(=O)OCCCNc1cc(Sc2nc3ccccc3s2)c2nonc2c1[N+](=O)[O-],-9%,0%,-20%,-9%,-2%,3%,·,
CN(Cc1ccco1)S(=O)(=O)c1ccc2c(c1)CCN2C(=O)CCC(=O)O,-6%,-5%,9%,1%,5%,-1%,·,RECQ1 inh conf=3%;RECQ1 ADP FP=0%
O=C(CC(=O)N/N=C/c1cccs1)NCc1ccccc1,-2%,-7%,2%,2%,2%,1%,·,
CNc1ccc(Br)cc(C(=O)/C=C/c2cccc(OC)c2)c1=O,28µM*,1%,-34%[57.1 µM],-29%,?,-10%,?,
Cc1cccc(CNC(=O)c2ccc3nc(-c4ccccc4)c(-c4ccccc4)nc3c2)c1,·,4%,·,-4%,·,-2%,·,
O=C(/C=C/c1ccc(O)c(O)c1)O[C@@H](C(=O)O)[C@@H](OC(=O)/C=C/c1ccc(O)c(O)c1)C(=O)O,1%,-3%,·,·,?,-4%,·,
O=C(CCC(=O)N(CC(=O)NC1CCCCC1)CC1CCCO1)Nc1nccs1 (stereo unspecified),-2%,3%,12%,-3%,15%,-1%,·,
C=C1c2c(Cl)ccc(O)c2C(O)=C2C(=O)[C@@]3(O)C(O)=C(C(N)=O)C(=O)[C@@H](N(C)C)[C@@H]3[C@@H](O)[C@H]12,3.5µM*,-6%[53 µM],·,-6%[21.4 µM],·,-6%[53 µM],·,RECQ1 inh conf=50%[69.1 µM];RECQ1 ADP FP=32µM*
SMILES,RECQ1 inh-1,TRb-SRC2 inh,WRN inhibitor,BLM helicase inh,APEX1 inh,TR SRC2 fluor cs,RECQ1 inh-2,others
Cc1ccc(NCc2ccccc2OCc2ccccc2F)cc1,-14%,-6%,-3%,-23%,-10%,-6%,·,
CC(C)[C@H](NC(=O)OC(C)(C)C)c1cc(C(=O)N(C)CCN(C)C)c(N)s1,·,·,4%,·,·,·,·,
COc1ccc(Br)cc1CNc1ccc2[nH]c(=O)[nH]c2c1,i,1%,3%,-6%,1%,-5%,·,
CCN(CC(=O)Nc1ccccc1C(F)(F)F)C(=O)c1cc2c(s1)CCCCC2,·,·,4%,·,-6%,·,·,
COc1cccc(Nc2ncc3nc(-c4cc(F)cc(F)c4)c(=O)n(CCC#N)c3n2)c1,?,·,·,-5%,18%,·,?,
CC(=O)Nc1ccc(S(=O)(=O)/N=C2\SCCN2S(=O)(=O)c2ccc(NC(C)=O)cc2)cc1,?,-11%,-8%,4%,?,-23%,-11%,
COc1ccc(S(=O)(=O)NCc2ccc3c(c2)cc(C)n3C)cc1,32µM*,-24%,-18%,-13%,-11%,?,?,

# Screening data (PubChem BioAssay)
